Results as given in PubChem BioAssay (NCATS).
Results filed as inconclusive are left out. A call without a number means that no potency is given here. The source made the active and inactive calls. Calls follow the shape of the dose curve; as a rule, active = well fitted curve in the direction sought with a large enough effect; inconclusive = small, poorly fitted or top-dose-only effect, or another doubt; inactive = no such curve, though single readings can be large; an effect the other way counts as inactive or inconclusive.

How the values were obtained:
[1] = Quantitative High-Throughput drug screen in 47 multiple myeloma cell lines against the NCATS MIPE library collection: FR4_PLB cell viability assay (AID 1918924; also: nearly all actives have a fitted effect of over 35% in size; also: potency is read from the fitted curve at half-maximal effect); conditions: FR4_PLB myeloma cells viability, CellTiter-Glo ATP, 48 h; series mostly up to 45.8 µM
Outline: (§1)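 Steps: seed 500 cells per well; pin-transfer MIPE 4.0 library; incubate 48 h at 37C, 5% CO2, humidified; add CellTiter-Glo, 5 min room temperature; read luminescence.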

[2] = Quantitative High-Throughput drug screen in 47 multiple myeloma cell lines against the NCATS MIPE library collection: Delta47_JCRB cell viability assay (AID 1918925; also: nearly all actives have a fitted effect of over 45% in size; also: potency is read from the fitted curve at half-maximal effect); conditions: Delta47 myeloma viability, CellTiter-Glo ATP, 48 h; series mostly up to 45.8 µM
Outline: (§2)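 Myeloma cell lines, 500 cells per well, exposed to MIPE 4.0 library compounds for 48 h at 37C, 5% CO2. Viability from ATP by CellTiter-Glo luminescence; normalised to DMSO (100%) and media-only (0%) wells.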

[3] = Quantitative High-Throughput drug screen in 47 multiple myeloma cell lines against the NCATS MIPE library collection: EJM_DSMZ cell viability assay (AID 1918926; also: nearly all actives have a fitted effect of over 30% in size); conditions: EJM myeloma cell viability, CellTiter-Glo ATP, 48 h; series mostly up to 45.8 µM
Outline: as §2

[4] = Quantitative High-Throughput drug screen in 47 multiple myeloma cell lines against the NCATS MIPE library collection: ARP1_JJKsccF8 cell viability assay (AID 1918928; also: nearly all actives have a fitted effect of over 40% in size; also: potency is read from the fitted curve at half-maximal effect); conditions: ARP1 myeloma cells viability, CellTiter-Glo ATP, 48 h; series mostly up to 45.8 µM
Outline: (§3)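 Each line was plated at 500 cells/well and treated 48 h with library drugs. Viability came from CellTiter-Glo luminescence relative to DMSO and cell-free medium controls.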

[5] = Quantitative High-Throughput drug screen in 47 multiple myeloma cell lines against the NCATS MIPE library collection: Karpas620_DSMZ cell viability assay (AID 1918959); conditions: Karpas620 myeloma viability, CellTiter-Glo ATP luminescence, 48 h; series mostly up to 45.8 µM; also: nearly all actives have a fitted effect of over 30% in size; also: potency is read from the fitted curve at half-maximal effect
Outline: as §1

[6] = Quantitative High-Throughput drug screen in 47 multiple myeloma cell lines against the NCATS MIPE library collection: KMM1_JCRB cell viability assay (AID 1918960); conditions: KMM1 myeloma viability, CellTiter-Glo ATP luminescence, 48 h; series mostly up to 45.8 µM; also: nearly all actives have a fitted effect of over 30% in size; also: potency is read from the fitted curve at half-maximal effect
Outline: as §3

[7] = Quantitative High-Throughput drug screen in 47 multiple myeloma cell lines against the NCATS MIPE library collection: KHM11_PLB cell viability assay (AID 1918962); conditions: KHM11 myeloma cell viability, CellTiter-Glo ATP luminescence, 48 h; series mostly up to 45.8 µM; also: nearly all actives have a fitted effect of over 35% in size
Outline: as §1

[8] = Quantitative High-Throughput drug screen in 47 multiple myeloma cell lines against the NCATS MIPE library collection: JIM3_ECACC cell viability assay (AID 1918963; also: nearly all actives have a fitted effect of over 35% in size; also: potency is read from the fitted curve at half-maximal effect); conditions: JIM3 myeloma viability, CellTiter-Glo ATP, 48 h; series mostly up to 45.8 µM
Outline: as §1

[9] = Quantitative High-Throughput drug screen in 47 multiple myeloma cell lines against the NCATS MIPE library collection: JJN3_DSMZ cell viability assay (AID 1918966; also: nearly all actives have a fitted effect of over 50% in size; also: potency is read from the fitted curve at half-maximal effect); conditions: JJN3 myeloma cells viability, CellTiter-Glo ATP, 48 h; series mostly up to 45.8 µM
Outline: as §2

[10] = Quantitative High-Throughput drug screen in 47 multiple myeloma cell lines against the NCATS MIPE library collection: H1112_PLB cell viability assay (AID 1918967; also: nearly all actives have a fitted effect of over 30% in size; also: potency is read from the fitted curve at half-maximal effect); conditions: H1112 myeloma cells viability, ATP luminescence, 48 h; series mostly up to 45.8 µM
Outline: as §2

[11] = Quantitative High-Throughput drug screen in 47 multiple myeloma cell lines against the NCATS MIPE library collection: KMS27_JCRB cell viability assay (AID 1918970); conditions: KMS27 myeloma cells, CellTiter-Glo ATP viability, 48 h; viability (% of DMSO): at 45.8 µM (top of the series); also: nearly all actives have a fitted effect of over 30% in size; also: potency is read from the fitted curve at half-maximal effect
Outline: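 Luminescent ATP read-out (CellTiter-Glo, 5 min at room temperature) after 48 h compound exposure of 500 KMS27_JCRB cells per well; DMSO wells define full viability and media-only wells zero.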

[12] = Quantitative High-Throughput drug screen in 47 multiple myeloma cell lines against the NCATS MIPE library collection: KMS12BM_JCRB cell viability assay (AID 1918971); conditions: KMS12BM myeloma viability, CellTiter-Glo ATP, 48 h; series mostly up to 45.8 µM; also: nearly all actives have a fitted effect of over 35% in size; also: potency is read from the fitted curve at half-maximal effect
Outline: (§4)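 CellTiter-Glo luminescence (ATP) after 48 h compound exposure, 37C/5% CO2; 500 cells/well; MIPE 4.0 approved/investigational drugs pinned in; DMSO = 100%, media only = 0% viability.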

[13] = Quantitative High-Throughput drug screen in 47 multiple myeloma cell lines against the NCATS MIPE library collection: AMO1_DSMZ cell viability assay (AID 1918927; also: nearly all actives have a fitted effect of over 30% in size; also: potency is read from the fitted curve at half-maximal effect); conditions: AMO1 myeloma cells viability, CellTiter-Glo ATP luminescence, 48 h; series mostly up to 45.8 µM
Outline: as §2

[14] = Quantitative High-Throughput drug screen in 47 multiple myeloma cell lines against the NCATS MIPE library collection: ARD_JJKsccE7 cell viability assay (AID 1918929; also: potency is read from the fitted curve at half-maximal effect); conditions: ARD myeloma cell line viability, CellTiter-Glo, 48 h; series mostly up to 45.8 µM
Outline: as §2

[15] = Quantitative High-Throughput drug screen in 47 multiple myeloma cell lines against the NCATS MIPE library collection: JIM1_ECACC cell viability assay (AID 1918964; also: potency is read from the fitted curve at half-maximal effect); conditions: JIM1 myeloma viability, CellTiter-Glo ATP luminescence, 48 h; series mostly up to 45.8 µM
Outline: as §2

[16] = Quantitative High-Throughput drug screen in 47 multiple myeloma cell lines against the NCATS MIPE library collection: Karpas25_ECACC cell viability assay (AID 1918968; also: nearly all actives have a fitted effect of over 35% in size; also: potency is read from the fitted curve at half-maximal effect); conditions: Karpas25 myeloma viability, CellTiter-Glo ATP, 48 h; series mostly up to 45.8 µM
Outline: as §2

[17] = Quantitative High-Throughput drug screen in 47 multiple myeloma cell lines against the NCATS MIPE library collection: Karpas417_ECACC cell viability assay (AID 1918961); conditions: Karpas417 myeloma viability, CellTiter-Glo ATP luminescence, 48 h; viability (% of DMSO): at 45.8 µM (top of the series); also: potency is read from the fitted curve at half-maximal effect
Outline: as §4

[18] = Quantitative High-Throughput drug screen in 47 multiple myeloma cell lines against the NCATS MIPE library collection: INA6_PLB cell viability assay (AID 1918965; also: nearly all actives have a fitted effect of over 55% in size; also: potency is read from the fitted curve at half-maximal effect); conditions: INA6 myeloma viability, CellTiter-Glo ATP luminescence, 48 h; series mostly up to 45.8 µM
Outline: as §4

Row | Structure (SMILES) | Potency [1] | Potency [2] | Potency [3] | Potency [4] | Potency [5] | Potency [6] | Potency [7] | Potency [8] | Potency [9] | Potency [10] | Potency [11] | Potency [12] | Potency [13] | Potency [14] | Potency [15] | Potency [16] | Potency [17] | Potency [18]
1 | O=C(O)CCC=CCC[C@@H]1[C@H](N2CCCCC2)[C@@H](O)C[C@@H]1OCc1ccc(-c2ccccc2)cc1 | inactive | inactive | inactive | inactive | inactive | inactive | inactive | inactive | inactive | inactive | inactive | inactive |  |  |  |  |  | 
2 | Fc1ccc(C(c2ccc(F)cc2)N2CCN(CC=Cc3ccccc3)CC2)cc1 | inactive | inactive | inactive |  | inactive | inactive |  |  |  | inactive |  | inactive | inactive | inactive | inactive | inactive |  | 
3 | C[C@@H]1C[C@H]2[C@@H]3CCC4=CC(=O)C=C[C@]4(C)[C@@]3(F)[C@@H](O)C[C@]2(C)[C@@]1(O)C(=O)CO | inactive | inactive | inactive | 0.0235 µM (active) | inactive |  |  | inactive | inactive |  | inactive |  | inactive |  | inactive | 0.0526 µM (active) | 0.0418 µM (active) | inactive
4 | CCCCOCCOc1nc(-c2ccc(C(=O)O)c(F)c2)sc1C | inactive | inactive |  |  | inactive | inactive |  | 0.372 µM (active) |  | inactive | inactive | 0.418 µM (active) | inactive |  |  |  | inactive | 
5 | CCNC(=O)CCCC=CC[C@@H]1[C@H](C=CC(O)CCc2ccccc2)[C@@H](O)C[C@@H]1O (stereo partly drawn) | inactive | inactive |  | 10.5 µM (active) | inactive | inactive |  | inactive |  | inactive | inactive | 7.43 µM (active) | inactive |  | inactive | inactive | inactive | inactive
6 | Cn1cc(-c2ccc3nnc(Sc4ccc5ncccc5c4)n3n2)cn1 | inactive | 0.469 µM (active) |  |  | 1.18 µM (active) |  |  | inactive |  | inactive | inactive |  |  |  |  |  |  | 
7 | COc1ccc(-c2cc(=O)c3c(O)cc(O[C@@H]4O[C@H](CO[C@@H]5O[C@@H](C)[C@H](O)[C@@H](O)[C@@H]5O)[C@@H](O)[C@H](O)[C@@H]4O)cc3o2)cc1O | inactive | 14.8 µM (active) |  | inactive |  | inactive |  | 16.6 µM (active) |  | 13.2 µM (active) | inactive |  | inactive |  | inactive | 11.8 µM (active) |  | 26.4 µM (active)
8 | Cc1ccc(S(=O)(=O)Nc2nc3ccccc3nc2Nc2ccc3nsnc3c2)cc1 | 6.45 µM (active) | 0.575 µM (active) |  | 7.24 µM (active) |  | 0.911 µM (active) |  | 1.82 µM (active) | 1.44 µM (active) |  | 0.162 µM (active) | 11.5 µM (active) | 0.512 µM (active) | 0.724 µM (active) | 0.182 µM (active) | 0.645 µM (active) |  | 1.29 µM (active)
9 | COC(=O)[C@H](c1ccccc1Cl)N1CCc2sccc2C1 | inactive | inactive |  | inactive |  |  |  | inactive | 20.9 µM (active) |  |  | inactive | 26.4 µM (active) |  |  |  |  | 
10 | CCCCCCOC(=O)N=C(N)c1ccc(NCc2nc3cc(C(=O)N(CCC(=O)OCC)c4ccccn4)ccc3n2C)cc1 | 23.5 µM (active) | 16.6 µM (active) |  |  | 7.43 µM (active) | 16.6 µM (active) |  |  |  |  | 11.8 µM (active) | 16.6 µM (active) |  | 14.8 µM (active) | 8.33 µM (active) |  |  | 16.6 µM (active)
11 | COc1ccc2c(c1)CC[C@H]1[C@@H]2CC[C@]2(C)[C@@H](NCCCCCCN3C(=O)C=CC3=O)CC[C@H]12 | inactive | inactive |  | inactive | inactive | inactive |  | inactive |  | inactive |  |  | inactive |  |  | inactive |  | 
12 | O=C1CN2Cc3c(ccc(Cl)c3Cl)N=C2N1 | inactive | 29.6 µM (active) |  |  | inactive | inactive |  |  |  | 29.6 µM (active) | 0.296 µM (active) | 23.5 µM (active) | inactive | inactive | inactive | 26.4 µM (active) |  | 
13 | CN(CC=CC#CC(C)(C)C)Cc1cccc2ccccc12 | inactive | inactive |  | inactive | inactive | inactive |  |  |  |  | inactive |  | inactive |  | inactive |  |  | 
14 | O=c1[nH]c(=O)n([C@H]2C[C@@H](O)[C@@H](CO)O2)cc1C(F)(F)F | inactive | 5.26 µM (active) |  |  | inactive |  |  | inactive | inactive |  | 7.43 µM (active) | 8.33 µM (active) |  |  |  | 10.5 µM (active) |  | 1.87 µM (active)
